In PubChem BioAssay (EPA / NIEHS):
Activity calls are given as the source filed them. The calls were made as follows: active = hit-call score of the fitted dose curve at least 0.9, where 1 is the maximum; inactive = score below 0.9.

Assays:
[1] = ATG_CRE_CIS: Attagene CIS-FACTORIAL HepG2 Assay for human cAMP Responsive Element (CRE) binding protein 3 (AID 2282926); settings: HepG2 CRE cis-reporter, Attagene multiplexed mRNA; actives raise or lower the signal
In short: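 Endogenous transcription factor activity read via CRE-regulated reporter transcripts in transfected HepG2 cells. After 24 h exposure, RNA was reverse-transcribed, amplified, fluorescently labelled and sized by capillary electrophoresis; gain or loss fitted against DMSO.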

[2] = biological target: CCAAT/enhancer-binding protein beta (Homo sapiens) (UniProt P17676); assay: ATG_C_EBP_CIS: Attagene CIS-FACTORIAL HepG2 Assay for human CCAAT/Enhancer Binding Protein (C/EBP) beta (AID 2282927); settings: HepG2 Attagene cis-factorial transcription factor reporter; actives raise or lower the signal
Sequence of CCAAT/enhancer-binding protein beta (Homo sapiens) (P17676 whole entry, looked up): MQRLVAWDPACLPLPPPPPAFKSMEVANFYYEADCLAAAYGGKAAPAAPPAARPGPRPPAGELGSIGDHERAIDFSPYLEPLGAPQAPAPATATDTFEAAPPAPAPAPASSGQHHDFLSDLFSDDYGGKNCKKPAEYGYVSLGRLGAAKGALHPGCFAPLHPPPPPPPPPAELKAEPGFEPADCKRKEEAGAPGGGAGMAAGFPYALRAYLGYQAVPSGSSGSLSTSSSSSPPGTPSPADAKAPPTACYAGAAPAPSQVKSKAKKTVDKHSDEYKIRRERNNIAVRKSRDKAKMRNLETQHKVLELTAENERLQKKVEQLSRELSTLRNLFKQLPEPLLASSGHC
In short: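 Following a 24 h incubation with test chemical, transfected HepG2 cells yielded RNA whose reporter transcripts were quantified by RT-PCR and fluorescent capillary electrophoresis, with DMSO serving as baseline for bidirectional fitting.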

[3] = ATG_CMV_CIS: Attagene CIS-FACTORIAL HepG2 Assay for human CMV (Internal Marker) (AID 2282928); settings: HepG2 CMV promoter reporter, transcription factor profiling; actives raise or lower the signal;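 also: endpoint acts as a background internal control marker rather than a target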
In short: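 Readout: fluorescent reporter cDNA fragments separated by capillary electrophoresis after RT-PCR and HpaI cut. Cells: HepG2 carrying transfected cis-promoter reporter constructs, dosed 24 h. Endpoint serves as background internal-marker control, fit bidirectionally versus DMSO.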

[4] = ATG_DR4_LXR_CIS: Attagene CIS-FACTORIAL HepG2 Assay for human Liver X Receptor (LXR), DR4 submotif (AID 2282929); settings: HepG2 Attagene DR4 cis-reporter, mRNA transcription; actives raise or lower the signal
In short: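 Total RNA from 24 h-treated, MRTU-transfected HepG2 cells underwent reverse transcription, PCR, fluorescent primer extension and restriction digestion before capillary electrophoresis. Both increases and decreases in reporter signal were fitted against DMSO.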

[5] = biological target: Aryl hydrocarbon receptor (Homo sapiens) (UniProt P35869); assay: ATG_Ahr_CIS: Attagene CIS-FACTORIAL HepG2 Assay for human Aryl Hydrocarbon Receptor (Ahr) (AID 2282930); settings: HepG2 AhR cis-factorial reporter transcription; actives raise or lower the signal
Sequence of Aryl hydrocarbon receptor (Homo sapiens) (P35869 whole entry, looked up): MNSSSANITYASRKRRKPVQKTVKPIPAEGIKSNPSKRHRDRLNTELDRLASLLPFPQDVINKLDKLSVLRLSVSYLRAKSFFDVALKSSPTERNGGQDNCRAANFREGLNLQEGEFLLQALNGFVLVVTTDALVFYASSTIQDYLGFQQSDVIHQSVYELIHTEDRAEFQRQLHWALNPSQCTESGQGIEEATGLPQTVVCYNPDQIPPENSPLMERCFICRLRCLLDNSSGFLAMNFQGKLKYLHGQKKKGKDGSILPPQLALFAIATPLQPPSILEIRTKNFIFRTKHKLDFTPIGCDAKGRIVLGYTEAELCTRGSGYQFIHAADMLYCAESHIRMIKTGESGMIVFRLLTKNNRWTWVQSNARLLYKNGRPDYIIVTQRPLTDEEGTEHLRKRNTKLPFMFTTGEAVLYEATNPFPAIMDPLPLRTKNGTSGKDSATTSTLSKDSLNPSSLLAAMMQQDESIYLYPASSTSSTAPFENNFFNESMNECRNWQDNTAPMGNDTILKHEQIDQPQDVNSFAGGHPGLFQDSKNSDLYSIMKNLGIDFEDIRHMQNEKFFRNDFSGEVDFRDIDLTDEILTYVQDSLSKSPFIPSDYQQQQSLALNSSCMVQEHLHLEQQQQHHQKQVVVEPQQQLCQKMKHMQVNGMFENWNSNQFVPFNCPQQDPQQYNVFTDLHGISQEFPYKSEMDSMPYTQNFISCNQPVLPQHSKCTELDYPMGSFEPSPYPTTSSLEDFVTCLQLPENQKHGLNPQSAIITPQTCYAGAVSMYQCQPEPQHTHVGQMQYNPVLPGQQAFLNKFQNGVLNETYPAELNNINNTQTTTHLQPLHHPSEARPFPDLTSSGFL
In short: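 Values derive from bidirectional fitting against DMSO negative control. Underlying signal: cis-element reporter mRNA in transiently transfected HepG2, harvested 24 h post-dose and measured by RT-PCR plus capillary electrophoresis.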

[6] = ATG_AP_1_CIS: Attagene CIS-FACTORIAL HepG2 Assay for human Activator Protein 1 (AP-1) (AID 2282931); settings: HepG2 Attagene cis-factorial AP-1 reporter mRNA; actives raise or lower the signal
In short: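 HepG2, transient cis-reporter transfection; 24 h; readout RT-PCR/CE fluorescence; DMSO baseline, gain and loss fitted.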

[7] = ATG_AP_2_CIS: Attagene CIS-FACTORIAL HepG2 Assay for human Activator Protein 2 (AP-2) (AID 2282932); settings: HepG2 AP-2 cis-reporter, Attagene transcription factor profiling; actives raise or lower the signal
In short: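 Assay in transfected HepG2 with promoter-regulated reporters, 24 h incubation after dosing. Signal is reporter mRNA fluorescence (RT-PCR, capillary electrophoresis), analysed for both increases and decreases relative to DMSO controls.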

[8] = ATG_BRE_CIS: Attagene CIS-FACTORIAL HepG2 Assay for human Bone Morphogenetic Protein (BMP) Response Element (BRE) (AID 2282933); settings: HepG2 BMP response element reporter, Attagene transcription factor profiling; actives raise or lower the signal
In short: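 Endogenous transcription factor activity read in transiently transfected HepG2 cells after 24 h chemical exposure. Bidirectional curve fitting against DMSO; readout is reporter transcript level by RT-PCR with capillary electrophoresis of labelled products.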

[9] = biological target: Retinoic acid receptor alpha (Homo sapiens) (UniProt P10276); assay: ATG_DR5_RAR_CIS: Attagene CIS-FACTORIAL HepG2 Assay for human Retinoic Acid Receptor Alpha (RARE), DR5 submotif (AID 2282934); settings: HepG2 Attagene cis-factorial RARE DR5 reporter, mRNA; actives raise or lower the signal;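 as to AC50: reporter responds to endogenous RAR alpha beta and gamma in HepG2 not RARA alone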
Sequence of Retinoic acid receptor alpha (Homo sapiens) (P10276 whole entry, looked up): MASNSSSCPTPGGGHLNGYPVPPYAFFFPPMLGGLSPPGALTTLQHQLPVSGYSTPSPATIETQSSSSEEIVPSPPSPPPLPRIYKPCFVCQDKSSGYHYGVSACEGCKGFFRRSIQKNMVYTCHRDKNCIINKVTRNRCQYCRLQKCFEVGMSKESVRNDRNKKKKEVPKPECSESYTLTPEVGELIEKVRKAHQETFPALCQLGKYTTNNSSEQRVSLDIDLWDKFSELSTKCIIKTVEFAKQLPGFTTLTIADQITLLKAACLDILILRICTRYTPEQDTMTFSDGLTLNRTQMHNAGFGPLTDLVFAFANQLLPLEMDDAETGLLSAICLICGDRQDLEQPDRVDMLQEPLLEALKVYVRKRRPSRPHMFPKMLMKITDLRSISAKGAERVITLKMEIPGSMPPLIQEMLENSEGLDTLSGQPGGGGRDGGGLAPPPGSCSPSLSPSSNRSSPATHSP
In short: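 Endpoint fitted in both directions relative to DMSO as negative control. It reflects DR5 cis-element reporter mRNA induction in transiently transfected HepG2 cells, measured 24 h after dosing through RT-PCR and fluorescent capillary electrophoresis.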

[10] = biological target: Transcription factor E2F1 (Homo sapiens) (UniProt Q01094); assay: ATG_E2F_CIS: Attagene CIS-FACTORIAL HepG2 Assay for human E2F Transcription Factor 1 (AID 2282935); settings: HepG2 Attagene cis-reporter, E2F reporter RNA transcripts; actives raise or lower the signal
Sequence of Transcription factor E2F1 (Homo sapiens) (Q01094 whole entry, looked up): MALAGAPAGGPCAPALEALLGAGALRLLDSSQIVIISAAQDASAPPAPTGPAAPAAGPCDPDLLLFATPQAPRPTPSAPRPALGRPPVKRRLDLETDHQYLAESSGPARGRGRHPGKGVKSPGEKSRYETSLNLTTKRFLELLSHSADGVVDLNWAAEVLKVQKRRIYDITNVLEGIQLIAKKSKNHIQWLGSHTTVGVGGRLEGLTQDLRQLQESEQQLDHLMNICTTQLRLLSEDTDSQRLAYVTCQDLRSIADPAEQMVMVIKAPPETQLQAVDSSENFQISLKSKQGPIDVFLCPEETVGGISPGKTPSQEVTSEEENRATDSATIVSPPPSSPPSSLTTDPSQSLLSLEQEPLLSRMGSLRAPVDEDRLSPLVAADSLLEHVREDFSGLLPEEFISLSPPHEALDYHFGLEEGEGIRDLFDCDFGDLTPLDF
In short: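 In this cis-factorial format, endogenous factor activity drives transfected reporters in HepG2; transcripts collected at 24 h are quantified by fluorescence after RT-PCR and capillary separation.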

[11] = ATG_E_Box_CIS: Attagene CIS-FACTORIAL HepG2 Assay for human Enhancer Box (E-box) (AID 2282936); settings: HepG2 E-box cis-reporter transcription, actives raise or lower the signal
In short: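 Measured 24 h post-dosing in HepG2 cells transfected with multiple cis-regulated reporter units, signal being reporter mRNA induction detected by fluorescent RT-PCR with capillary electrophoresis; gain or loss fitted against DMSO.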

[12] = ATG_M_61_CIS: Attagene CIS-FACTORIAL HepG2 Assay for M61 Transcription Factor (Internal Marker) (AID 2282937); settings: HepG2 Attagene CIS-FACTORIAL M61 internal marker reporter; actives raise or lower the signal
In short: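 Transfect HepG2 with MRTUs; dose 24 h; isolate RNA; reverse-transcribe with DNase I treatment; PCR-amplify, FAM-label and cut with HpaI for 2 h at 37 C; resolve by CE. Bidirectional fitting against DMSO.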

[13] = ATG_EGR_CIS: Attagene CIS-FACTORIAL HepG2 Assay for human Early Growth Response 1 (EGR1) (AID 2282938); settings: HepG2 Attagene CIS-FACTORIAL EGR reporter mRNA; actives raise or lower the signal
In short: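 After a 24 h treatment of transiently transfected HepG2 cells, total RNA was reverse-transcribed and reporter sequences PCR-amplified, labelled and run on capillary electrophoresis. Reporters sit under cis-regulatory promoters sensing endogenous factors.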

[14] = ATG_M_19_CIS: Attagene CIS-FACTORIAL HepG2 Assay for M19 Transcription Factor (Internal Marker) (AID 2282939); settings: HepG2 Attagene CIS-FACTORIAL M19 internal marker reporter; actives raise or lower the signal
In short: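 Internal marker readout, fitted in both directions against DMSO, from HepG2 cells carrying transfected cis-element reporter constructs; RT-PCR and capillary electrophoresis of reporter mRNA after 24 h exposure.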

[15] = ATG_Ets_CIS: Attagene CIS-FACTORIAL HepG2 Assay for human Erythroblast Transformation Specific (ETS) (AID 2282941); settings: HepG2 ETS cis-reporter transcription, actives raise or lower the signal
In short: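 RT-PCR/capillary electrophoresis fluorescence read-out of reporter mRNA; HepG2 transient multi-reporter transfection; 24 h compound exposure; gain or loss of signal fitted bidirectionally relative to DMSO.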

[16] = biological target: Hepatocyte nuclear factor 3-beta (Homo sapiens) (UniProt Q9Y261); assay: ATG_FoxA2_CIS: Attagene CIS-FACTORIAL HepG2 Assay for human Forkhead box A2 (FOXA2) (AID 2282942); settings: HepG2 cis-reporter transcription factor activity, 24 h; actives raise or lower the signal
Sequence of Hepatocyte nuclear factor 3-beta (Homo sapiens) (Q9Y261 whole entry, looked up): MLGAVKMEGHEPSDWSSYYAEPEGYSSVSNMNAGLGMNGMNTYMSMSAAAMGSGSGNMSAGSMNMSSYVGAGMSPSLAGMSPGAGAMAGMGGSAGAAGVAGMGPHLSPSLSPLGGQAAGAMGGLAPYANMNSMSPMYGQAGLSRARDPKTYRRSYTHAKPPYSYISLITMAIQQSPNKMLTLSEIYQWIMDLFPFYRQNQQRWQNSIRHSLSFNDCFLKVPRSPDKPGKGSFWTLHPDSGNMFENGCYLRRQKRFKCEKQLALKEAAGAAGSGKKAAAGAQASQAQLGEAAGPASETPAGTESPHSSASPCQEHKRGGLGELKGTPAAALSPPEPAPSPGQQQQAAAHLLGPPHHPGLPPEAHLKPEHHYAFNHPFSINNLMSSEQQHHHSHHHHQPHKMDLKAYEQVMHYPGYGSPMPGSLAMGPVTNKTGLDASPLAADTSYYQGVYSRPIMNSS
In short: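 24 h dosing of HepG2 bearing cis-reporter constructs; mRNA readout by RT-PCR/CE fluorescence; bidirectional fit, DMSO baseline.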

[17] = ATG_GATA_CIS: Attagene CIS-FACTORIAL HepG2 Assay for human GATA Binding Protein (AID 2282944); settings: HepG2 GATA cis-element reporter, Attagene multiplex mRNA; actives raise or lower the signal
In short: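 Reporter transcripts from a GATA cis-regulated unit, among multiplexed reporters in transfected HepG2 cells, were measured by RT-PCR with capillary electrophoresis after 24 h dosing. Induction or loss scored relative to DMSO.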

[18] = ATG_GLI_CIS: Attagene CIS-FACTORIAL HepG2 Assay for human Zinc Finger Protein GLI1 (AID 2282945); settings: HepG2, Attagene cis-factorial reporter mRNA, GLI element; actives raise or lower the signal
In short: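 HepG2 cells transiently transfected with cis-promoter multiplexed reporter units report endogenous transcription factor activity. After 24 h chemical exposure, reporter mRNA was quantified by RT-PCR, 6-FAM labelling, HpaI digestion and capillary electrophoresis, with bidirectional fitting against DMSO.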

[19] = ATG_FoxO_CIS: Attagene CIS-FACTORIAL HepG2 Assay for human Forkhead box O (FoxO) (AID 2282943); settings: HepG2 Attagene cis-reporter, FoxO element, mRNA; actives raise or lower the signal
In short: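 Values reflect reporter mRNA induction or loss in HepG2 cells 24 h post-dosing, fitted bidirectionally with DMSO as negative control and baseline. Detection used RT-PCR and fluorescence capillary electrophoresis.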

Measured: AC50

CCC(=O)OCCC(C)CCC=C(C)C (stereo not drawn)
inactive: [1] | [2] | [3] | [4] | [5] | [6] | [7] | [8] | [10] | [11] | [12] | [13] | [14] | [15] | [16] | [17] | [18]
active: [9] 72.4 µM

COCCCOc1ccnc(CS(=O)c2nc3ccccc3[nH]2)c1C (stereo not drawn)
inactive: [1] | [2] | [3] | [4] | [6] | [7] | [8] | [9] | [10] | [11] | [12] | [13] | [14] | [15] | [16] | [19] | [17] | [18]
active: [5] 14.7 µM

CCCC[n+]1ccccc1
inactive: [1] | [2] | [3] | [4] | [5] | [6] | [7] | [8] | [9] | [10] | [11] | [12] | [13] | [14] | [15] | [16] | [19] | [17] | [18]

C[C@H]1C[C@@H]2[C@H]([C@@H](O)C[C@@]3(C)[C@H]2CC[C@]3(O)C(=O)CO)[C@@]2(C)C=CC(=O)C=C12
inactive: [1] | [2] | [3] | [4] | [5] | [6] | [7] | [8] | [9] | [10] | [11] | [12] | [13] | [14] | [15] | [16] | [17] | [18]

O=S(=O)(O)c1cccc2c(S(=O)(=O)O)cccc12
inactive: [1] | [2] | [3] | [4] | [5] | [6] | [7] | [8] | [9] | [10] | [11] | [12] | [13] | [14] | [15] | [16] | [19] | [17] | [18]

Cc1cccc(C)c1[N+](=O)[O-]
inactive: [1] | [2] | [3] | [4] | [5] | [6] | [7] | [8] | [9] | [10] | [11] | [12] | [13] | [14] | [15] | [16] | [17] | [18]

COc1ccc(Cl)cc1C
inactive: [1] | [2] | [3] | [4] | [6] | [7] | [8] | [9] | [10] | [11] | [12] | [13] | [14] | [16] | [19] | [17] | [18]
active: [5] 36.9 µM

O=C1CCCCCCCCCCCCCCO1
inactive: [2] | [7] | [8] | [10] | [11] | [12] | [13] | [14] | [15] | [16] | [19] | [17] | [18]
active: [1] 120 µM | [3] 100 µM | [4] 181 µM | [5] 145 µM | [6] 46.2 µM | [9] 100 µM

CC(C)=CCC[C@](C)(O)[C@@H]1CC=C(C)CC1
active: [3] 49.5 µM
inactive: [1] | [2] | [4] | [5] | [6] | [7] | [8] | [9] | [10] | [11] | [12] | [13] | [14] | [15] | [16] | [19] | [17] | [18]

CC(C)=CCCC(C)=CCCC(C)=CCO
inactive: [1] | [2] | [3] | [4] | [5] | [6] | [7] | [8] | [9] | [10] | [11] | [12] | [13] | [14] | [15] | [16] | [19] | [17] | [18]

CCN(CC)CCOC(=O)c1ccc(N)cc1
inactive: [1] | [2] | [3] | [4] | [5] | [6] | [7] | [8] | [9] | [10] | [11] | [12] | [13] | [14] | [15] | [16] | [19] | [17] | [18]

CCN(CC)c1ccc(C(=C2C=CC(=[N+](CC)CC)C=C2)c2ccc(S(=O)(=O)O)cc2S(=O)(=O)[O-])cc1
inactive: [1] | [2] | [3] | [4] | [5] | [6] | [7] | [8] | [9] | [10] | [11] | [12] | [13] | [15] | [16] | [19] | [17] | [18]

NCCNCCN
inactive: [1] | [2] | [3] | [4] | [5] | [6] | [7] | [8] | [9] | [10] | [11] | [12] | [13] | [14] | [15] | [16] | [19] | [17] | [18]

CC1(C)OC[C@@H]2O[C@@]3(C(=O)O)OC(C)(C)O[C@H]3[C@@H]2O1
inactive: [1] | [2] | [3] | [4] | [5] | [6] | [7] | [8] | [9] | [10] | [11] | [12] | [13] | [15] | [16] | [19] | [17]

C=CC(=O)OCCOCCOCC
active: [3] 48.2 µM | [13] 100 µM
inactive: [1] | [2] | [4] | [5] | [6] | [7] | [8] | [9] | [10] | [11] | [12] | [14] | [15] | [16] | [19] | [17] | [18]
